In PubChem BioAssay (Tox21):
Records with an inconclusive call do not appear. Active and inactive are the calls of the source. Unless noted, the call rests on the fitted dose curve; in most records, active means well fitted curve in the direction sought with a large enough effect in the repeat runs; inconclusive means weak or mixed curves; inactive means flat fitted curve, though single readings scatter.

Test system: not listed separately
Experiment: qHTS assay to test for compound auto fluorescence at 460 nm (blue) in HepG2 cells (AID 720687)
Settings: autofluorescence 405/460 nm, 1 h; series mostly up to 46 µM; fluorescence, % of fluorescent control: at the top concentration
Summary of the method: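 Cells (2,000/well in MEM with 10% FBS) attached overnight at 37 C, then were exposed to compound or DMSO for 1 hr at 37 C, 5% CO2. Fluorescence read at Ex/Em 405/460 nm, expressed as triamterene-equivalent signal.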
On the % scale 0 is the no-effect control and ±100 the full control effect.

Row | Compound | fluorescence, % of fluorescent control
1 | OC1OC[C@@H](O)[C@H](O)[C@@H]1O (some centres not stated) | -0.203% (inactive)
2 | CCN(CC)c1ccc(C(=C2C=CC(=[N+](CC)CC)C=C2)c2ccccc2)cc1 | -0.0188% (inactive)
3 | CC(CCc1ccc(O)cc1)NCC(O)c1ccc(O)cc1 (configuration not stated) | -0.0056% (inactive)
4 | CC(=O)Nc1c(I)c(C(=O)O)c(I)c(N(C)C(C)=O)c1I | -0.0298% (inactive)
5 | C[C@]12C=CC(=O)N[C@@H]1CC[C@@H]1[C@@H]2CC[C@]2(C)[C@@H](C(=O)Nc3cc(C(F)(F)F)ccc3C(F)(F)F)CC[C@@H]12 | 0.0041% (inactive)
6 | CCC(Oc1ccccc1)C(=O)N[C@@H]1C(=O)N2[C@@H]1SC(C)(C)[C@@H]2C(=O)O (some centres not stated) | -0.0792% (inactive)
7 | COc1c(O[C@@H]2O[C@H](CO)[C@@H](O)[C@H](O)[C@H]2O)cc2c(c1OC)-c1ccc(SC)c(=O)cc1[C@@H](NC(C)=O)CC2 | 0.0633% [at 18.6 µM] (inactive)
8 | CC[C@@H]1/C=C(\C)C[C@H](C)C[C@H](OC)[C@H]2O[C@@](O)(C(=O)C(=O)N3CCCC[C@H]3C(=O)O[C@H](/C(C)=C/[C@@H]3CC[C@@H](Cl)[C@H](OC)C3)[C@H](C)[C@@H](O)CC1=O)[C@H](C)C[C@@H]2OC | -0.0024% (inactive)
9 | COc1ccc(C[C@H](N)C(=O)N[C@H]2[C@@H](O)[C@H](n3cnc4c(N(C)C)ncnc43)O[C@@H]2CO)cc1 | 0.0298% (inactive)
10 | O=C(NNCNNC(=O)c1ccncc1)c1ccncc1 | -0.0984% (inactive)
11 | CC(O)[C@H]1CC[C@H]2[C@@H]3CC[C@@H]4C[C@@H](O)CC[C@]4(C)[C@H]3CC[C@]12C (some centres not stated) | 0.184% (inactive)
12 | CCCCc1cc2c(=O)c(C(=O)OC)c[nH]c2cc1OCc1ccccc1 | -0.001% (inactive)
13 | C=C[C@]1(C)C[C@@H](OC(=O)CSCCN(CC)CC)[C@]2(C)[C@H](C)CC[C@]3(CCC(=O)[C@H]32)[C@@H](C)[C@@H]1O | 0.103% (inactive)
14 | CCCCCCCCCCCCCCCCCC(=O)OCC(C)O (configuration not stated) | -0.0494% (inactive)
15 | CCCCC[C@H](O)/C=C/[C@@H]1[C@H]2C/C(=C/CCCC(=O)O)O[C@H]2C[C@H]1O | 0.039% (inactive)
16 | CCOC(=O)[C@@H](N)CS | -0.008% (inactive)
17 | CC1(C)S[C@@H]2[C@H](NC(=O)C(N)c3ccccc3)C(=O)N2[C@H]1C(=O)OC1OC(=O)c2ccccc21 (some centres not stated) | 0.198% [at 18.6 µM] (inactive)
18 | CN1CCc2c(c3ccccc3n2Cc2ccccc2)C1 | 0.0721% [at 18.6 µM] (inactive)
19 | CN(C)CCOc1ccccc1Cc1ccccc1 (tested in a mixture with another compound) | 0.033% (inactive)
20 | CCOC(=O)c1c[nH]c2cc(OCC(C)C)c(OCC(C)C)cc2c1=O | -0.131% (inactive)
21 | CN(CCO)CC(O)Cn1cnc2c1c(=O)n(C)c(=O)n2C (configuration not stated) (tested in a mixture with another compound) | -0.0265% (inactive)
22 | FCOC(C(F)(F)F)C(F)(F)F | 0.0835% (inactive)
23 | CCN(CC)CCOc1ccc2nc(N(C)C)sc2c1 | -0.0395% (inactive)
24 | COc1cc(-c2ccc(-[n+]3nc(-c4ccccc4)nn3-c3ccc([N+](=O)[O-])cc3)c(OC)c2)ccc1-[n+]1nc(-c2ccccc2)nn1-c1ccc([N+](=O)[O-])cc1 | -0.0058% (inactive)
25 | COC(=O)[C@H]1[C@H]2C[C@@H]3c4[nH]c5ccccc5c4CCN3C[C@H]2C[C@@H](OC(=O)c2cc(OC)c(OC)c(OC)c2)[C@@H]1OC | 1.71% (inactive)

Target: Glucocorticoid receptor (Homo sapiens) (UniProt P04150)
Experiment: qHTS assay to identify small molecule agonists of the glucocorticoid receptor (GR) signaling pathway (AID 720691; active means well fitted activation curve with a large enough effect in the signal ratio in the repeat runs, not every such curve was filed as active; the % refers to the signal ratio; further: potency means the concentration at half of the fitted maximal effect)
Settings: GR-bla HeLa, beta-lactamase reporter ratio, 18 h; activation: at 62.4 µM (top of the series)
Summary of the method: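 Reporter read-out: fluorescence intensity following 2 h room-temperature LiveBLAzer B/G FRET substrate loading. Prior step: GR-bla HeLa cells held 4 h, then treated 18 h at 37 C.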

Glucocorticoid receptor (Homo sapiens), sequence (P04150 whole entry, looked up): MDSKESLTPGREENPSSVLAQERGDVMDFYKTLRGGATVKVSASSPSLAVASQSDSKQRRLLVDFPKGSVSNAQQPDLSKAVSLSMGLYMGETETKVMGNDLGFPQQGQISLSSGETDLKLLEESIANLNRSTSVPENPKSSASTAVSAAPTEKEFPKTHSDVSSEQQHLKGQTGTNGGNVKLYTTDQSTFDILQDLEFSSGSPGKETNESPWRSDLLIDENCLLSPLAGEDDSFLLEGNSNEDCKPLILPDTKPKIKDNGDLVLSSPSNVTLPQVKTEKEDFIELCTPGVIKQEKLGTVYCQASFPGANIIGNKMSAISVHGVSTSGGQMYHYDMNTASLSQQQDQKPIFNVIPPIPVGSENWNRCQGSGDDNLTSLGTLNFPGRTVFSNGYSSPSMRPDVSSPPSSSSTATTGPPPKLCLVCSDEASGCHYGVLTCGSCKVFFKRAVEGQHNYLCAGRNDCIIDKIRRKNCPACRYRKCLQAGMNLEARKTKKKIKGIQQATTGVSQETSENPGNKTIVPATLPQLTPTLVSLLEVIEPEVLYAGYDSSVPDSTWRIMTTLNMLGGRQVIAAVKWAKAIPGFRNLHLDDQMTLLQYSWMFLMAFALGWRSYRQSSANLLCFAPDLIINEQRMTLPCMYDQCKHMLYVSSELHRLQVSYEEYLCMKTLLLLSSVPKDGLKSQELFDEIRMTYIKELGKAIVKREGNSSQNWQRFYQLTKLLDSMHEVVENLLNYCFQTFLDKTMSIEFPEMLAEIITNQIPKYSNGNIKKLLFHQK

Row | Compound | activation | Potency
26 | CCCCCC(O)/C=C/C=O (configuration not stated) | -2.74% (inactive) | 
27 | CC(=O)Nc1c(I)c(C(=O)O)c(I)c(N(C)C(C)=O)c1I | 0.265% (inactive) | 
28 | C[C@]12C=CC(=O)N[C@@H]1CC[C@@H]1[C@@H]2CC[C@]2(C)[C@@H](C(=O)Nc3cc(C(F)(F)F)ccc3C(F)(F)F)CC[C@@H]12 |  | 26.8 µM (active)
29 | C[C@H](O)[C@H](O)[C@H]1CNc2nc(N)[nH]c(=O)c2N1 | 3.01% (inactive) | 
30 | CCCCc1cc2c(=O)c(C(=O)OC)c[nH]c2cc1OCc1ccccc1 | -3.64% (inactive) | 
31 | CCOC(=O)[C@@H](N)CS | -0.764% (inactive) | 
32 | CCOC(=O)c1c[nH]c2cc(OCC(C)C)c(OCC(C)C)cc2c1=O | 0.16% (inactive) | 
33 | FCOC(C(F)(F)F)C(F)(F)F | 0.669% (inactive) | 

Target: Glucocorticoid receptor (Homo sapiens) (UniProt P04150)
Experiment: qHTS assay to identify small molecule antagonists of the glucocorticoid receptor (GR) signaling pathway (AID 720692; active means well fitted inhibition curve with a large enough effect in the signal ratio in the repeat runs, not every such curve was filed as active; the % refers to the signal ratio)
Settings: GR-bla HeLa, beta-lactamase FRET ratio, dexamethasone-stimulated, 18 h; series mostly up to 58.5 µM; activity change, negative = inhibition: at the top concentration
Summary of the method: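 Dexamethasone (5 nM final) stimulated a stably integrated GRE-beta-lactamase reporter in HeLa cells during 18 h co-incubation with compounds; signal was quantified as fluorescence intensity of B/G FRET substrate after 2 h.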

Row | Compound | activity change, negative = inhibition
34 | CCCCCC(O)/C=C/C=O (configuration not stated) | -10.9% (inactive)
35 | O=C(Cn1c(=O)sc2ccc(Cl)cc21)N1CCN(CCO)CC1 | -2.84% (inactive)
36 | CC(=O)Nc1c(I)c(C(=O)O)c(I)c(N(C)C(C)=O)c1I | 3.9% (inactive)
37 | C[C@H](O)[C@H](O)[C@H]1CNc2nc(N)[nH]c(=O)c2N1 | -0.374% (inactive)
38 | CCCCc1cc2c(=O)c(C(=O)OC)c[nH]c2cc1OCc1ccccc1 | -6.43% (inactive)
39 | C=C[C@]1(C)C[C@@H](OC(=O)CSCCN(CC)CC)[C@]2(C)[C@H](C)CC[C@]3(CCC(=O)[C@H]32)[C@@H](C)[C@@H]1O | -1.06% (inactive)
40 | CCOC(=O)[C@@H](N)CS | 6.46% (inactive)
41 | CCOC(=O)c1c[nH]c2cc(OCC(C)C)c(OCC(C)C)cc2c1=O | -0.598% (inactive)
42 | FCOC(C(F)(F)F)C(F)(F)F | 17.1% (inactive)
